# Results: PubChem BioAssay (NCATS)
# Records with an inconclusive call do not appear. Entries that show only a call come without a potency. Active and inactive are the calls of the source. The call rests on the fitted dose curve; in most records, active means well fitted curve in the direction sought with a large enough effect; inconclusive means small, poorly fitted or top-dose-only effect, or another doubt; inactive means no such curve, though single readings can be large; an effect the other way counts as inactive or inconclusive.
# What was measured:
# [1] = biological target: Aldehyde dehydrogenase, mitochondrial (Homo sapiens) (UniProt P05091); assay: qHTS for Inhibitors of the Aldehyde Dehydrogenase Family (ALDH2) Primary screen (AID 2061308); further: nearly all actives have a fitted effect of over 55% in size
# [2] = biological target: Retinaldehyde dehydrogenase 3 (Homo sapiens) (UniProt P47895); assay: qHTS for Inhibitors of the Aldehyde Dehydrogenase Family (ALDH1A3) Primary screen (AID 2061315)
SMILES,Potency [1],Potency [2]
O=C(NNC(=O)c1cc2ccccc2[nH]1)OCc1ccccc1,inactive,inactive
O=S(=O)(c1ccc2c(c1)OCCO2)N1CCN(S(=O)(=O)c2ccc(Br)cc2F)CC1,inactive,inactive
COC(=O)C1=C(C)NC(COC(N)=O)=C(C(=O)OC(C)C)C1c1cccc(Cl)c1Cl (centres undefined),inactive,inactive
O=C(COc1ccc(F)cc1)NCCc1nc2ccccc2[nH]1,inactive,inactive
CCOC(=O)c1ccc(-n2cnc3c(c2=N)C(c2cccc(OC)c2)c2c(ccc4ccccc24)O3)cc1 (centres undefined),inactive,inactive
CC(=O)N[C@H](C(=O)N[C@@H](C)C(=O)N[C@H](C#N)CC(=O)O)C(C)C,inactive,inactive
O=C1CCc2cc(S(=O)(=O)Nc3cccnc3)ccc2N1,inactive,inactive
FC(F)(F)c1cccc(N2CCN(C(=S)Nc3cc(C(F)(F)F)ccn3)CC2)c1,inactive,inactive
Cc1cccc(CNc2ncnc3ccc(-c4ccc5c(c4)OCCO5)cc23)c1,inactive,inactive
O=C(Nc1ccc(Br)c(Br)c1)Nc1nnc(-c2cccnc2)s1,inactive,inactive
O=C(Nc1ccc2ccccc2c1)Nc1nnc(C2CCCCC2)s1,inactive,inactive
CC(=O)Nc1ccc(S(=O)(=O)N2CCCN(S(=O)(=O)c3ccc4c(c3)OCCO4)CC2)cc1,inactive,inactive
Cc1cc2c(s1)c1cnn(Cc3ccc(C(F)(F)F)cc3F)c(=O)c1n2C,inactive,inactive
CC(=O)Nn1c(C)nc2sc3c(c2c1=O)CCNC3,inactive,inactive
O=c1c2ccccc2nc2sc(Nc3ccc(Br)cc3)nn12,inactive,inactive
O=S(=O)(c1ccc2c(c1)OCCO2)N1CCN(S(=O)(=O)c2ccccc2OC(F)(F)F)CC1,inactive,inactive
CC(=O)Nc1sc2c(c1-c1ccc3c(c1)OCCCO3)CCNC2,inactive,inactive
Cn1c2cc(C#N)sc2c2cnn(Cc3ccccc3F)c(=O)c21,inactive,inactive
COc1ccc(S(=O)(=O)N2CCN(S(=O)(=O)c3ccc(OC)cc3)CC2)cc1,inactive,inactive

SMILES,Potency [1],Potency [2]
O=S(=O)(NCCCCCNS(=O)(=O)c1c(F)cccc1F)c1ccc2c(c1)OCCO2,inactive,inactive
FC(F)(F)c1cccc(N2CCN(C(=S)Nc3cccnc3)CC2)c1,inactive,inactive
O=C(O)c1ccc2c(c1)C(=O)N([C@H](Cc1ccc3ccccc3c1)C(=O)O)C2=O,inactive,inactive
COc1cccc(NS(=O)(=O)c2ccc(NCc3cccc(OC)c3O)cc2)c1,inactive,inactive
Clc1ccc(CSc2nc3ncc(Br)cc3[nH]2)cc1,inactive,inactive
CC1=C(C(=O)c2ccccc2)C(c2ccccc2Cl)N=C(Nc2nc3ccccc3o2)N1 (centres undefined),inactive,inactive
C[C@H](Oc1cc(-n2cnc3ccc(CN4CCN(C)CC4)cc32)sc1C(N)=O)c1ccccc1C(F)(F)F,inactive,inactive
O=C(/C=C/c1cccs1)Nc1cccc([S+](=O)([O-])Nc2ccccc2F)c1,inactive,inactive
COc1cccc(-c2ccc3ncnc(NCc4cccs4)c3c2)c1,inactive,inactive
S=C(Nc1ccc(Cl)c(Cl)c1)Nc1nnc(-c2ccncc2)o1,inactive,inactive
O=C(Nc1ccc(Cl)c(S(=O)(=O)N2CCOCC2)c1)c1ccc(S(=O)(=O)N2CCOCC2)cc1,inactive,inactive
COC(=O)c1ccc(O)c2ncc(-c3ccc(C(=O)NCCCN(C)C)cc3)cc12,inactive,inactive
c1csc(CNc2ncnc3ccc(-c4ccc5c(c4)OCCO5)cc23)c1,inactive,inactive
Cc1cc2c(s1)c1cnn(Cc3c(F)cccc3C(F)(F)F)c(=O)c1n2C,inactive,inactive
COc1cc(-c2ccc3ncnc(N(C)Cc4csc(C)n4)c3c2)cc(OC)c1OC,inactive,inactive
c1ccc(-c2cnc(Nc3ccc(OCCN4CCCC4)cc3)s2)cc1,inactive,inactive
CCOc1ccc(CCNC(=O)c2cc3sccc3n2CCN2CCOCC2)cc1OCC,inactive,inactive
C#C[C@]1(O)CC[C@H]2[C@@H]3CCC4=C/C(=N/O)CC[C@@H]4[C@H]3CC[C@@]21CC,inactive,inactive
